Data as given in ChEMBL document CHEMBL3988442, “University of Dundee, Small-Polar-MMV Screening Library” (2021).
The campaign covered roughly 48,000 compounds. About 13,000 (27%) showed an effect of 50% or more. The list shows a part of the results.

The molecules below were run on Wolbachia pipientis (assay: Anti-Wolbachia Cell-Based Screen). Conditions: 5 µM.
Type: functional
Set-up: scale not given: in the data most compounds retested in dose-response had high values

SMILES	Percent Effect [%]
COc1ccc(-c2nnc(CNCCn3cc(C)cn3)o2)cc1	93.96
CC(=O)NCC(=O)N1CCn2cc(CN(C)Cc3ccco3)nc2C1.O=C(O)C(F)(F)F	-4.865
Cc1c(CNC(=O)Nc2cccc3c2CCN3C)cnn1C	-8.63
O=C(c1cocn1)N1C[C@@H]2COC[C@]2(COc2cccnc2)C1	92.15
CN(C)C1(CNC(=O)C2CCCN2Cc2ccc(F)cc2)CCOCC1 (configuration not stated)	-14.73
CCn1cc(CN2CCCN(C(=O)c3cc(C)no3)CC2)cn1	149.7
CCN1CCN(C(=O)c2[nH]c3ccccc3c2Cl)[C@H]2CS(=O)(=O)C[C@H]21	2.793
O=C(NCc1ccccn1)NCc1ccc(Cl)s1	100.6
CC(O)c1cn(CC2CCN(C(=O)CN3CCCC3=O)CC2)nn1 (configuration not stated)	-6.496
Cn1cnc2c1CCN(c1ccnc(-c3ccccc3)n1)C2	-10.53
CC(C)c1nnc(NCc2ccsc2)o1	-7.753
Cc1cncc(C2CCCN(C(=O)c3cnco3)C2)n1 (configuration not stated)	133.2
CN(C)S(=O)(=O)N1CCC(c2nnc(C(F)(F)F)o2)CC1	9.522
CC(C)CN(CC(=O)O)C(=O)c1ccc(F)cc1	116.8
Cn1c(CN2CCN(c3cccnc3)CC2)cc2ccccc21	39.54
Cc1ccsc1CN(Cc1ncccc1C(=O)O)C1CC1	-1.02
c1ccc2sc(N3CCCC4(CCOC4)C3)nc2c1 (configuration not stated)	-24.88
Cc1ccc(C(=O)N2C[C@H](OCc3cccnc3)[C@H]3COC[C@H]32)cn1	93.92
C=C(C)Cn1nnc(C2(NC(=O)c3ccccc3)CCCC2)n1	-0.5972
COc1ccc(CN2C[C@@H]3OCC(=O)N(CC(N)=O)[C@@H]3C2)cc1	-8.877
O=C(O)C(F)(F)F.O=C1COC2(CCN(c3cccc(F)c3)CC2)CN1Cc1ccccn1	-8.645
CNC(=O)c1cn2cc(-c3ccc(F)cc3)n(CC=C(C)C)c(=O)c2n1	0.6659
Cc1cc(C)c(C(=O)N2CCn3nc(C(=O)NCCN(C)C)cc3C2)[nH]1	-6.569
CCN1CCOCC12CCN(c1ccc(C#N)cc1)CC2.O=C(O)C(F)(F)F	-6.455
c1ccc2nc(N3CCCCC3)c(NCc3nnc4n3CCC4)nc2c1	-16.15

SMILES	Percent Effect [%]
COc1cccc(OC2CN(C(=O)c3ccnc(OC)c3)C2)c1	6.103
O=C(C1CC1)N1CCC2(COCc3cnc(NCc4ccco4)nc32)C1 (configuration not stated)	107.6
Cc1cc(CNc2ccc(C(=O)N3CCc4ccccc43)cn2)on1	23.63
Cc1cnn(CC2CCCN2CC(=O)N(C)Cc2ccsc2)c1 (configuration not stated)	-8.163
O=C(N1CCCC1)N1C[C@H]2CC[C@@]3(N=C(c4ccccc4)NC3=O)[C@H]2C1	-1.269
Cn1cccc1C(=O)N1CCC2(CCCN2c2ncccn2)CC1.O=C(O)C(F)(F)F	1.069
CC1=C(c2ccc(Cl)cc2)S(=O)(=O)N=C1N1CCc2ccccc21	182.9
CN(C)C(=O)c1c[nH]nc1C1CCN(S(=O)(=O)c2cccc(Cl)c2)CC1	103
CCS(=O)(=O)N1CCC2(CCN(Cc3cccc(OC)c3)CC2)CC1.O=C(O)C(F)(F)F	-27.27
Cc1ccc2c(c1)C(=O)CC1(CCN(Cc3ccccc3)CC1)O2	106.6
CN1C(=O)C(C)(C)COc2cc(NS(=O)(=O)c3ccccc3)ccc21	19.53
CCN(Cc1ccoc1)C(=O)c1cc2c(c(S(N)(=O)=O)c1)CCC2	-33.33
Nc1cc(CC2COc3ccccc3C2)ccn1 (configuration not stated)	-18.54
CNC(=O)c1cc2c(nc1NCC(C)C)CCN(C)CC2.O=C(O)C(F)(F)F.O=C(O)C(F)(F)F	-3.691
O=C(C1CC1)N1CCC2(CCN(Cc3cccc(F)c3)CC2)CC1.O=C(O)C(F)(F)F	10.09
Cn1cnnc1CNC(=O)Nc1ccc(OC2CCC2)c(F)c1	19.99
Cc1cnc(N2C[C@@H]3[C@@H](C2)OCC(=O)N3CCN(C)C)nc1.O=C(O)C(F)(F)F	-6.584
CCn1nc(C)c(C(=O)N2C[C@@H](CN(C)C)[C@@H](CO)C2)c1C	106.8
CCn1c(C2CCCN(C(=O)C(C)(C)OC)C2)nn(CCN(C)C)c1=O (configuration not stated)	-8.02
CN1CCN(Cc2ccccc2Oc2ccc(C(N)=O)cn2)CC1	-9.578
CC(=O)Nc1ccc(-c2cn(CCn3c(C)cc(C)nc3=O)nn2)cc1	-7
O=C(NCC1OCCc2cn(CC3CCOCC3)nc21)c1ccncc1.O=C(O)C(F)(F)F (configuration not stated)	-2.103
Cn1cc(C(=O)N2CCC(Cc3nccs3)CC2)cn1	0.6928
CN1CCN(C(=O)NCCNc2ncccn2)Cc2ccccc21	4.872
COc1cc(F)c(S(=O)(=O)N2CCN(C)Cc3ccccc32)cc1OC	-10.31

SMILES	Percent Effect [%]
COc1ncccc1CNC(=O)CN1CCCCCC1=O	-54.83
CC(C)NC(=O)c1nc2c(s1)CCCN2Cc1ccccc1	-9.51
COCCOc1ccc(NC(=O)C2CC(=O)N(CC3CC3)C2)cn1 (configuration not stated)	88.01
O=C(C1CCC1)N1CCN(Cc2ccccc2F)[C@H]2CS(=O)(=O)C[C@H]21	4.948
COCC(O)CNC(=O)c1cnc(-c2ccccc2)nc1O (configuration not stated)	-15.86
Cc1oc(-c2ccco2)nc1CN1CCc2cncnc2C1	88.65
CN(C)C(=O)[C@@H]1CCO[C@@H]2CCN(c3ncccn3)C[C@H]21	1.087
O=C(c1ccc[nH]1)N1CC2(CCN(c3ncccn3)C2)C1	-13.43
O=C(NC1CC(F)(F)C1)[C@]12COC[C@H]1CN(Cc1ccsc1)C2	-6.897
Cc1cnc(CNC(=O)NC2CCCN(c3ccccc3F)C2)s1 (configuration not stated)	-4.354
O=C1NCC(C(=O)Nc2ncc(Cc3ccc(F)cc3F)s2)N1 (configuration not stated)	122.8
COc1ccc(Cl)cc1C(=O)N1CCOC2(CNCCOC2)C1 (configuration not stated)	-14.44
CCN(C(=O)c1nc2c(s1)CCCN2Cc1ccccc1)C(C)C	-4.382
CC(C)c1nc(O)c2nnn(C[C@@H]3CCCN(Cc4cccs4)C3)c2n1	127
CCC[C@@H](NC(N)=O)C(=O)N1CCc2ccccc2CC1	5.215
CC(C)N(C)Cc1cnc2n1CCN(C(=O)Cc1ccsc1)C2.O=C(O)C(F)(F)F	75.58
CN(C)Cc1ccc(C2CCCCN2C(=O)c2ncccc2O)cc1 (configuration not stated)	1.796
CC(C)C(=O)NCc1cc(Br)ccc1F	-9.372
Cc1cc(NC(=O)NCC(c2ccccc2)N2CCOCC2)n(C)n1 (configuration not stated)	108.2
CCC[C@@H]1CN(C(=O)c2cc3ccccc3s2)C[C@H]1NS(C)(=O)=O	-8.95
COCc1noc(Cn2ccc3ncccc3c2=O)n1	1.423
NS(=O)(=O)c1cnn(-c2ccc(NC(=O)CC3CCCC3)cn2)c1	31.03
Cc1cccc(-n2nc(CC(C)C)nc2[C@H](C)O)c1	-4.735
c1ccc2c(c1)CC(n1ccnc1-c1cc3n(n1)CCCNC3)CO2 (configuration not stated)	3.87
Cc1noc([C@]23COC[C@H]2CN(C(=O)Cc2ccsc2)C3)n1	110.7

SMILES	Percent Effect [%]
CCc1nc(C)c(C2CC(=O)Nc3c2c(-c2ccccn2)nn3C)[nH]1 (configuration not stated)	6.33
COc1ccc(CN2CCN(C(C)c3nc(C4CC4)no3)CC2)cc1 (configuration not stated)	8.61
CCN(C)C(=O)c1ccnn1-c1ccc2ccccn12	-2.565
O=C(CN(Cc1cccs1)C1CCS(=O)(=O)C1)NCC1CCCCC1 (configuration not stated)	2.941
CC(C)CN1C[C@@H]2OCC(=O)N(c3ccccc3)[C@@H]2C1	-2.791
CCn1cc(-c2cc(C(F)F)n3nc(CC(=O)O)nc3n2)cn1	108.3
Cc1noc(CCCC(=O)NC(C)c2cn(-c3ccccc3)nn2)n1 (configuration not stated)	-6.671
c1ccc(COCCN2CCc3[nH]cnc3C2c2ccco2)cc1 (configuration not stated)	-0.996
Cn1cc(-c2csc(N3CCOCC3)n2)cn1	-6.106
CC(NCc1ccc(OCC(N)=O)cc1)c1ccc(Cl)cc1.Cl (configuration not stated)	-2.794
COc1ccccc1-c1nc(C(=O)N(C)C)n2ccncc12	107.3
Cc1cc(=O)n(CCNS(=O)(=O)c2cccc(C(F)(F)F)c2)cn1	121.6
O=C(CCCNC(=O)C1CCCO1)Nc1ccc(Cl)cc1 (configuration not stated)	123.9
COc1ccc(CCNC(=O)C2CCOC2)c(Cl)c1 (configuration not stated)	-19.93
Cn1cc(CN2C[C@@H]3CN(C(=O)c4cccn4C)CCO[C@@H]3C2)cn1	94.4
COc1cc2cc3c(nc2cc1OC)OCCN(Cc1cccs1)C3	120.6
Cc1cc(C)c2nc(CN3CCC(N4CCOC4=O)CC3)cc(O)c2c1	-3.092
Cc1noc([C@@]23CCO[C@@H]2CCN(C(=O)c2c(C)noc2C)C3)n1	-5.968
CN1[C@@H](c2ccccc2)[C@@H](C(=O)NCC2CCOCC2)C[C@@]1(C)C(=O)O	-0.5583
CCC(=O)N1CCN(c2cc(-n3cnc(C)c3C)nc(C)n2)CC1	-0.8212
COC1CCN(C(=O)c2csc(-c3ccccc3F)n2)CC1	15.42
Cc1ccc(NC(=O)c2nc3c(s2)CCCN3C(=O)C2CC2)cn1.O=C(O)C(F)(F)F	7.338
